Experimental data as given in PubChem BioAssay (NCATS).
Results filed as inconclusive are left out. A call without a number means that no potency is given here. Unmarked numbers belong to inactive results. Activity calls are given as the source filed them. Calls follow the shape of the full dose curve.

Assay: Cytotoxicity counterscreen for inhibitors of SARS-CoV-2 cell entry (AID 1645845); also: nearly all actives have a fitted effect of over 50% in size
Conditions: cell viability (SARS-CoV-2 entry assay cells); series mostly up to 57.1 µM; activity change, negative = cytotoxicity: at the top concentration
From the text: Assay Provider: Wei Zheng, Ph.D.
National Center for Advancing Translational Sciences, National Institute of Health, Rockville, MD.
SARS-CoV-2 spike protein, within the viral envelope, mediates viral attachment and infection of host cells. The SARS-CoV-2 spike protein specifically binds to the host receptor ACE2 (Angiotensin-converting enzyme 2). This interaction promotes endocytosis of the viral particle, additional events lead to viral-host cell membrane fusion and release of the viral contents, allowing viral replication.
While SARS-CoV-2 requires BSL-3 facilities for live virus work, pseudo-typed partices (PP) that incorporate SARS-CoV-2 spike proteins without replication elements could facilitate studies on viral entry mechanisms in a BSL-2 setting. This PP cell entry assay could also enable screening of small molecule compound libraries in BSL-2 setting to identify inhibitors of SARS-CoV-2 cell entry. To eliminate false positive compounds, ATP content cytotoxicity assay was screened in the same cell line.
SEQUENCE No. (e.g., 1, 2, 3, etc.); […] (e.g., Cells, Incubation, Reagent, etc.); VALUE and DESCRIPTION.
1. Cells. Seed 1500 HEK293-ACE2 cells (Expi293F with stable expression of human ACE2) in 2 uL/well media (DMEM, 10% FBS, 1x L-glutamine, 1x Pen/Strep, 1 ug/ml puromycin) in white 1536-well assay plates (Greiner #782073).
2. Incubation. Incubate at 37 C with 5% CO2 overnight (~16 h).
3. Compounds. Dispense 23 nL/well compounds in DMSO via pin transfer.
4. Incubation. Incubate for 1 h at 37C 5% CO2.
5. Reagent. Dispense 2 uL/well of media (DMEM, 10% FBS, 1x L-glutamine, 1x Pen/Strep, 1 ug/ml puromycin).
6. Incubation. Incubate at for 48h at 37C 5% CO2
7. Reagent. Dispense 4 uL/well of ATPLite 1step luminescence assay reagent (PerkinElmer #6016739).
8. Incubation. Incubate for 15 min at room temperature.
9. Detection. Read luminescence signal (Viewlux plate reader, PerkinElmer). Data was normalized with wells containing cells as 100%, and wells without cells (media only control) as 0%.

Row | SMILES | activity change, negative = cytotoxicity | Potency | outcome
1 | Cc1cc(NS(=O)(=O)c2ccc(N)cc2)no1 | -13.3% | – | –
2 | O=S(=O)(O)CCS | – | inactive | –
3 | CCn1nc(C(=O)O)c(=O)c2cc3c(cc21)OCO3 | – | – | inactive
4 | OCCc1ccccc1 | – | – | inactive
5 | CN1C[C@H](C(=O)N[C@]2(C)O[C@@]3(O)[C@@H]4CCCN4C(=O)[C@H](Cc4ccccc4)N3C2=O)C=C2c3cccc4[nH]cc(c34)C[C@H]21 | – | – | inactive
6 | CCCc1ccc(OCC(=O)N2CCN(C(=O)COc3ccc(CCC)cc3OC)CC2)c(OC)c1 | – | – | inactive
7 | CCO[C@H](Cc1ccc(OCCc2ccc(OS(C)(=O)=O)cc2)cc1)C(=O)O | – | – | inactive
8 | CCC(Cc1c(I)cc(I)c(N)c1I)C(=O)O (stereo not given) | – | – | inactive
9 | CC(C)NCC(O)c1ccc(NS(C)(=O)=O)cc1 (stereo not given) | – | inactive | –
10 | COc1nccnc1NS(=O)(=O)c1ccc(N)cc1 | – | – | inactive
11 | CNCCCCOc1ccccc1Cc1ccccc1 | – | – | inactive
12 | COc1ccc(-c2ccc3cc(C(=O)O)ccc3c2)cc1C12CC3CC(CC(C3)C1)C2 | – | inactive | –
13 | O=C(O)[C@@H](O)[C@H](O)[C@H](O)[C@@H](O)C(=O)O | – | – | inactive
14 | COc1ccc2c(c1OC)C(=O)O[C@H]2[C@@H]1c2cc3c(cc2CCN1C)OCO3 | 4.73% | – | –
15 | CCCCCCCC(=O)OCC(COC(=O)CCCCCCC)OC(=O)CCCCCCC | – | – | inactive
16 | CCCCCCCCCCCCCCCCCC(=O)O | – | – | inactive
17 | Nc1ncn([C@H]2C[C@H](O)[C@@H](CO)O2)c(=O)n1 | – | inactive | –
18 | O=C(O)CNC(=O)c1ccccc1 | – | – | inactive
19 | O=C(O)c1cccnc1 | – | inactive | –
20 | CCOc1cc(CC(=O)N[C@@H](CC(C)C)c2ccccc2N2CCCCC2)ccc1C(=O)O | – | inactive | –

Row | SMILES | activity change, negative = cytotoxicity | Potency | outcome
21 | Nc1ccccc1 | – | – | inactive
22 | c1ccc2sc(SN3CCOCC3)nc2c1 | – | – | inactive
23 | O=C(NCC1CCCCN1)c1cc(OCC(F)(F)F)ccc1OCC(F)(F)F (stereo not given) | – | inactive | –
24 | CCCCCCNC(=O)n1cc(F)c(=O)[nH]c1=O | -15.5% | – | –
25 | C=CCC1(C(C)CC)C(=O)NC(=O)NC1=O (stereo not given) | 2.95% | – | –
26 | COc1ccc(O)cc1 | – | – | inactive
27 | NC(=O)c1cc[n+](CC2=C(C(=O)[O-])N3C(=O)[C@@H](NC(=O)Cc4cccs4)[C@H]3SC2)cc1 | – | – | inactive
28 | CCCC(O)C(CC)CO (stereo not given) | – | – | inactive
29 | CN[C@@H]1[C@@H](O)[C@@H](O[C@@H]2[C@H](O)[C@H](O[C@H]3OC(CN)=CC[C@H]3N)[C@@H](N)C[C@H]2N)OCC1(C)O (stereo not given in full) | – | – | inactive
30 | CC(C)(C)C(=O)Oc1ccc(S(=O)(=O)Nc2ccccc2C(=O)NCC(=O)O)cc1 | – | inactive | –
31 | CCC1(C)CC(=O)NC1=O (stereo not given) | – | inactive | –
32 | CCOc1cc(OCC)c(C(=O)CCC(=O)O)cc1OCC | -7.15% | – | –
33 | Cc1cccc(C)c1NC(=O)CC12CCCN1CCC2 | – | – | inactive
34 | NCc1ccc(S(N)(=O)=O)cc1 | – | – | inactive
35 | CC(C)=CCC/C(C)=C/CC/C(C)=C/CCC(=O)OC/C=C(\C)CCC=C(C)C | -11.8% | – | –
36 | CCCCC(=O)OCC(=O)[C@H]1[C@H](C)C[C@H]2[C@@H]3C[C@H](F)C4=CC(=O)C=C[C@]4(C)[C@@]3(F)[C@@H](O)C[C@@]21C | – | – | inactive
37 | C[C@]12CC[C@H]3[C@@H](CCC4=CC(=O)CC[C@@H]43)[C@@H]1CC[C@@H]2OC(=O)CCc1ccco1 | – | – | inactive
38 | COc1cccc2c1C(=O)c1c(O)c3c(c(O)c1C2=O)C[C@@](O)(C(=O)CO)C[C@@H]3O[C@H]1C[C@H](N)[C@@H](O)[C@H](C)O1 | -24.6% | – | –
39 | C[C@]12C=CC(=O)C=C1CC[C@@H]1[C@@H]2C(=O)C[C@@]2(C)[C@H]1CC[C@]2(O)C(=O)CO | – | inactive | –
40 | O=C1CC[C@H](C(=O)N2CCCCC2)N1 | – | – | inactive
